The values that follow come from the supplement of paper PMC4894684.

Structures can show the parent of a compound that is named as a salt. ± gives the standard deviation of the averaged measurements. Where only a bound is given, the exact number is not on record here.

The assay deals with Toxoplasma gondii RH (in HFF). The assay can be described thus: parasite growth relative to the screen mean (all compounds = 100%); higher = less inhibition of parasite growth. Conditions: 5 µM; 72 h; oxygen 21 %. In a few lines:
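Values give growth relative to the screen mean. The screen mean (all compounds) is set at 100%, and two screens were averaged. Compounds at 5 µM final were placed on confluent human foreskin fibroblasts, which were infected within 2 h with RH β-Gal–GFP Toxoplasma (MOI 1:5) and kept 72 h at 21% O2 before a CPRG β-Gal readout against in-plate standard curves.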
In the case of `c1ccc2c(c1)[I+]c1ccccc1-2` [Diphenyleneiodonium chloride], the parasite growth is less than 0%.

Turning to `N[C@@H](Cn1oc(=O)[nH]c1=O)C(=O)O` [L-Quisqualic acid], the parasite growth was 99 ± 20%.

`CC(=O)NCCc1c[nH]c2ccccc12` [N-Acetyltryptamine]: the parasite growth amounted to 146 ± 7.5%.

On to `c1ccc2sc(C3(N4CCCCC4)CCCCC3)cc2c1` [BTCP maleate], for which the parasite growth amounted to 64.9 ± 4.1%.

In turn, `COc1ccc(C(=O)N2CCCC2=O)cc1` [Aniracetam] yielded a parasite growth of 97.2 ± 53%.

Molecule `O=C1C2CCN(CC2)C1(CO)CO` displayed a parasite growth of 144 ± 4%.

Turning to `C[N+]1(C)CCc2cc3c(cc2C1C1OC(=O)c2c1ccc1c2OCO1)OCO3` (single isomer, unassigned; (-)) [(-)-Bicuculline methobromide], the parasite growth worked out at 131 ± 20%.

Consider `C/C(O)=C(\C#N)C(=O)Nc1cc(Br)ccc1Br`, for which the parasite growth amounted to 130 ± 7.2%.

In turn, `c1ccc2nc(N3CCNCC3)ccc2c1` [Quipazine dimaleate] displayed a parasite growth of 115 ± 8.3%.

The molecule `C[C@@H]1O[C@@H](O[C@H]2C[C@@H](O)[C@]3(CO)[C@H]4[C@H](O)C[C@]5(C)[C@@H](C6=CC(=O)OC6)CC[C@]5(O)[C@@H]4CC[C@]3(O)C2)[C@H](O)[C@H](O)[C@H]1O` [Ouabain] yielded a parasite growth of 52.8 ± 8.2%.

In turn, `CCOC(=O)c1ncc2[nH]c3ccc(OCc4ccccc4)cc3c2c1COC` registered a parasite growth of 83.8 ± 31%.

As for `O=C(O)C1=CCCN(CCOC(c2ccc(C(F)(F)F)cc2)c2ccc(C(F)(F)F)cc2)C1` [CI 966 hydrochloride], the parasite growth amounted to 137 ± 5.2%.

`COc1ccc2[nH]cc(C3=CCNCC3)c2c1` had a parasite growth of 105 ± 28%.

On to `N[C@@H]1C[C@H]1c1ccccc1` [Tranylcypromine hydrochloride], for which the parasite growth was determined as 130 ± 22%.
